# Only a selection was taken, and hits are over-represented in it overall.
# L3MBTL1 inh – blocks human L3MBTL1; Q9Y468; AlphaScreen L3MBTL1–H3K9me1 peptide binding; Potency, µM (highest dose often 57.1 µM), actives largely listed as inhibitors; actives 0.66% (n = 230,000); further: nearly all actives have a fitted effect of over 60% in size
#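 Displacement of a biotinylated histone H3(1-15) peptide monomethylated at Lys9 (75 nM) from L3MBTL1 (50 nM) was measured by AlphaScreen after a 30 min room-temperature compound incubation; cefsulodin titration served as intraplate control.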
# JMJD2E inh – JMJD2E (human) inhibition. Potency, µM (top dose mostly 57.1 µM), usual class: inhibitors. B2RXH2. AID 2147. actives 1.6% (n = 230,000). JMJD2E catalytic domain, FDH-coupled NADH fluorescence (FDH is formaldehyde dehydrogenase); further: nearly all actives have a fitted effect of over 50% in size
# Target sequence (B2RXH2 1-337 limits assumed): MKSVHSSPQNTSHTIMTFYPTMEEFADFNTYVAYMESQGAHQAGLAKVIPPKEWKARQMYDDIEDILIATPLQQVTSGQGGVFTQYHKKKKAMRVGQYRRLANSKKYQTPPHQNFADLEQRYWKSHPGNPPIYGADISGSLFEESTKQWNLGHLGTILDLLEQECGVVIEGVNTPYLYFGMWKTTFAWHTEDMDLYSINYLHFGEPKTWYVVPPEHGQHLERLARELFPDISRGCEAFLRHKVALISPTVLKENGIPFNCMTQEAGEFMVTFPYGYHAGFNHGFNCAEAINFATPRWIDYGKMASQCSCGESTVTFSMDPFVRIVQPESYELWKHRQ
# GCN5L2 inh – GCN5L2 (KAT2A) acetyltransferase inhibition; Potency, µM (titrated, usually from 58.9 µM), most hits filed as inhibitors; actives 0.21% (n = 390,000); GCN5L2 HAT assay, ThioGlo1 CoA-SH fluorescence
#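 Preincubate 20nM GCN5L2 with compound 15 min, RT → add 50uM ThioGlo1 + 75uM H3(1-25) + 70uM acetyl-CoA → read fluorescence 0 and 20 min. Primary qHTS; fluorescent artifacts likely.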
# RECQ1 inh-1 – inhibitors of human RECQ1 DNA helicase | RECQ1 DNA unwinding, red fluorescence kinetic read | Potency, µM (highest dose often 57.3 µM), actives largely listed as inhibitors | actives 0.54% (n = 240,000) | AID 2549; further: nearly all actives have a fitted effect of over 30% in size
#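 50 nM RECQ1T1 preincubated 15 min with compound in Tris pH 8.0 buffer with MgCl2, DTT, Tween-20 and 2.5 ug/ml poly(dI-dC); started with 200 nM TAMRA/BHQ-2 forked duplex and 2 mM ATP. Unwinding read as fluorescence (525/598 nm), two reads 2 h apart.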
# APE1 inh-1 – inhibitors of human APE1 endonuclease; P27695; recombinant APE1, TAMRA/BHQ-2 abasic DNA cleavage fluorescence; Potency, µM (highest dose often 65.8 µM), hits mostly inhibitors; actives 0.35% (n = 350,000); AID 2517; further: nearly all actives have a fitted effect of over 55% in size
# Target sequence (P27695 whole entry, looked up): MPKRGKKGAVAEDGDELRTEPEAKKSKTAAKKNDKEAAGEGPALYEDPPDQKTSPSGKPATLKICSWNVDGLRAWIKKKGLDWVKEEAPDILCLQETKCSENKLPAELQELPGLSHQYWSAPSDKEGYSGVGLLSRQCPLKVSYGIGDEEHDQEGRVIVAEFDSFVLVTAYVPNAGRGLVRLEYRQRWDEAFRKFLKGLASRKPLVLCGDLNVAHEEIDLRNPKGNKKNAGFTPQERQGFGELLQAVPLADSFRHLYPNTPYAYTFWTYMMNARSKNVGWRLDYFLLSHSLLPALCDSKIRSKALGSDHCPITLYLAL
#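 Compound pre-exposure to 0.75 nM APE1, 15 min at ambient temperature. Reaction initiated with 50 nM TAMRA/BHQ-2 THF substrate, read immediately in kinetic mode, 525 nm excitation, 598 nm emission.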
# BLM inh-1 – inhibitors of human Bloom syndrome helicase BLM; P54132; recombinant BLM DNA unwinding, fluorescence dequenching; Potency, µM (titrated, usually from 56.1 µM), usual class: inhibitors; actives 0.2% (n = 350,000); AID 2528; further: nearly all actives have a fitted effect of over 35% in size
# APE1 dye cs – counter-screen for APE1 inhibitors: DNA dye displacement. DNA fluorescent dye displacement counterscreen, fluorescence. shares compounds with APE1 inh-1. actives 7% (n = 480). Potency, µM (series often up to 28.5 µM), actives largely listed as inhibitors;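 further: loss of thiazole orange fluorescence as the dye is displaced from duplex DNA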
# EndoIV counter – Endo IV (E. coli) inhibition counter-screen; E. coli Endo IV, fluorogenic AP-site DNA cleavage; actives 4% (n = 560); Potency, µM (highest dose often 27.1 µM), most hits filed as inhibitors; shares compounds with APE1 inh-1
# APE1 inh-2 – confirmation of inhibitors of human APE1 endonuclease; shares compounds with APE1 inh-1; purified APE1, fluorogenic abasic-site DNA cleavage; Potency, µM (top dose mostly 57.1 µM), usual class: inhibitors; actives 44% (n = 750); AID 2572; further: nearly all actives have a fitted effect of over 30% in size
# APE1 FP – displaces DNA from human APE1 in FP assay; APE1 binding to TAMRA-labelled double-stranded DNA, fluorescence polarization displacement; AID 2573; actives 7% (n = 480); Potency, µM (doses to about 28.5 µM), most hits filed as inhibitors; shares compounds with APE1 inh-1
# BLM inh-2 – BLM (human) helicase inhibition, confirmation. AID 2585. Potency, µM, usual class: inhibitors. actives 40% (n = 220). BLM DNA unwinding, fluorescence quenching, biochemical. shares compounds with BLM inh-1;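 further: strand separation dequenches TAMRA so unwinding raises red fluorescence; series mostly up to about 69 µM; nearly all actives have a fitted effect of over 45% in size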
# RECQ1 conf – confirmation of human RECQ1 helicase inhibitors; shares compounds with RECQ1 inh-1; RECQ1 helicase DNA unwinding, fluorescence; Potency, µM (top dose mostly 229 µM), hits mostly inhibitors; actives 28% (n = 610); AID 2708; further: nearly all actives have a fitted effect of over 45% in size
# ADP FP counter – displaces ADP in a fluorescence polarization counter-screen for RECQ1 hits | shares compounds with RECQ1 inh-1 | ADP fluorescence polarization displacement counterscreen | Potency, µM (top dose mostly 228 µM), hits mostly inhibitors | actives 27% (n = 530); further: nearly all actives have a fitted effect of over 45% in size
# RECQ1 inh-2 – blocks human RECQ1 DNA unwinding | shares compounds with RECQ1 inh-1 | recombinant RECQ1 DNA unwinding, red fluorescence | Potency, µM (doses to about 119 µM), usual class: inhibitors | actives 15% (n = 1,100) | AID 504841; further: nearly all actives have a fitted effect of over 50% in size
# A number is an active result; . = inactive; ? = inconclusive; / = not tested or not shown; ! = not active in a repeat; [ ] = remark or other dose. Unless noted, the call rests on the fitted dose curve; in most records, active means well fitted curve in the direction sought with a large enough effect; inconclusive means small, poorly fitted or top-dose-only effect, or another doubt; inactive means no such curve, though single readings can be large; an effect the other way counts as inactive or inconclusive.
SMILES,L3MBTL1 inh,JMJD2E inh,GCN5L2 inh,RECQ1 inh-1,APE1 inh-1,BLM inh-1,APE1 dye cs,EndoIV counter,APE1 inh-2,APE1 FP,RECQ1 inh-2,others
Fc1ccccc1N1CCN(c2ncnc3nc[nH]c23)CC1,/,.,.,.,.,.,/,/,/,/,/,
CCOc1ccc(CCNC(=O)c2nn(-c3ccc(OC)cc3)c(=O)c3c2c2ccccc2n3C)cc1OCC,/,/,.,/,/,.,/,/,/,/,/,
N/C(=N\OC(=O)c1ccc(Cl)cc1)c1nonc1N,.,.,.,.,.,.,/,/,/,/,/,
CCn1c(SCC(=O)c2ccc(O)c(O)c2)nnc1-c1ccccc1OC,?,22.4µM,.,14.1µM,?,.,.,.,?,.,2µM,
Cc1ccc2c(=O)c3ccccc3n(CCCN)c2c1C,/,/,?,31.6µM!,4.47µM!,.,14.1µM,.,8.91µM,.,17.8µM,
O=C1C(Cl)=C(Nc2ccc(O)cc2)C(=O)c2ccccc21,.,.,.,.,.,.,/,/,/,/,/,
Cc1ccc(CNC(=O)C(Cc2ccccc2)NS(=O)(=O)c2ccc3c(c2)CCC(=O)N3)cc1 (centres undefined),/,.,.,.,.,.,/,/,/,/,/,RECQ1 conf=.;ADP FP counter=.
O=c1cc(-c2ccc(O)cc2)oc2cc(O)c(C3OC(CO)C(O)C(O)C3O)c(O)c12 (centres undefined),15.8µM,?,.,?,7.08µM,.,.,.,12.6µM,.,50.1µM,
CCn1c(O)c(/C=N/N=C/c2ccccc2)c2ccc(C3=NNC(=O)CC3)cc21,/,.,.[0.501 µM],.,.,.,/,/,/,/,/,
Cc1ccc(Cc2nc3ccccc3nc2SCC(=O)N2CCCCC2C)cc1 (centres undefined),/,/,.,/,/,.,/,/,/,/,/,
COc1ccc(NC(=O)c2cc(-c3ccco3)nc3ccccc23)cc1S(=O)(=O)N1CCOCC1,.,?,?,?,3.98µM,?,12.6µM,.,12.6µM,?,?,
CCn1c(CSc2nc3ccccc3s2)nnc1SCC(=O)c1ccc(O)c(O)c1,/,14.1µM,.,7.94µM,17.8µM,.,?,.,?,.,?,RECQ1 conf=.;ADP FP counter=?
O=C(Cn1cnc2sc(-c3ccccc3)cc2c1=O)NCc1ccco1,?,?,?,20µM,31.6µM,17.8µM,.,.,8.91µM,?,/,BLM inh-2=?;RECQ1 conf=39.8µM;ADP FP counter=.
CCC(c1nnnn1Cc1ccco1)N(Cc1cc2cc(C)cc(C)c2[nH]c1=O)CC1CCCO1 (centres undefined),/,?,.,?,.,.,/,/,/,/,.,
Cc1ccc(/C=C2/C(=O)c3ccc(C(=O)O)cc3C2=O)o1,1.58µM,.,.,7.08µM,8.91µM,.,/,/,?,/,/,RECQ1 conf=.;ADP FP counter=44.7µM
O=C1c2ccccc2-c2onc3ccc(NCc4ccco4)c1c23,.,.,.,20µM,?,.,/,/,14.1µM,/,39.8µM,
O=C1/C(=C/c2ccc(O)c(O)c2)Oc2cc(O)ccc21,/,15.8µM,.,?,?,.,.,.,?,.,56.2µM,
Cc1cc(C)cc(OCC(=O)Nc2nonc2NC(=O)COc2cc(C)cc(C)c2)c1,.,.,.,?,.,.,/,/,/,/,.,
C=COC(=O)/C=C/C,/,/,.,.,.,.,/,/,/,/,/,
Cc1cc(=O)n2[nH]c(-c3ccsc3-n3c(C)ccc3C)cc2n1,/,?,.,8.91µM,3.55µM,7.94µM,.,.,?,.,?,RECQ1 conf=50.1µM;ADP FP counter=31.6µM
Cc1cc(O)c(Oc2cc(C)cc(O)c2O)c(O)c1,.,12.6µM,.,12.6µM,10µM,.,.,.,?,.,?,
O=C(OCC1OC(OC(=O)c2cc(O)c(O)c(OC(=O)c3cc(O)c(O)c(O)c3)c2)[C@@H](OC(=O)c2cc(O)c(O)c(OC(=O)c3cc(O)c(O)c(O)c3)c2)C(OC(=O)c2cc(O)c(O)c(OC(=O)c3cc(O)c(O)c(O)c3)c2)C1OC(=O)c1cc(O)c(O)c(OC(=O)c2cc(O)c(O)c(O)c2)c1)c1cc(O)c(O)c(OC(=O)c2cc(O)c(O)c(O)c2)c1 (some centres undefined),/,0.282µM,3.55µM,0.0316µM,/,0.0708µM,/,5.01µM,0.0032µM,/,/,RECQ1 conf=1.12µM;ADP FP counter=?
CCn1c(SCC(=O)O)nc2sc3c(c2c1=O)CCC3,/,.,.,?,22.4µM,.,.,.,?,.,?,
C[C@@]1(C(=O)O)NCCc2cc(O)c(O)cc21,/,?,?,2.51µM,1.78µM,8.91µM,.,.,.,.,/,RECQ1 conf=.;ADP FP counter=?
CC(=O)N1CCCN(Cc2cn(-c3cccc(C)c3)nc2-c2cccc(F)c2)CC1,.,.,.,.,?,.,/,/,/,/,/,
SMILES,L3MBTL1 inh,JMJD2E inh,GCN5L2 inh,RECQ1 inh-1,APE1 inh-1,BLM inh-1,APE1 dye cs,EndoIV counter,APE1 inh-2,APE1 FP,RECQ1 inh-2,others
Cc1ccccc1NS(=O)(=O)c1cc(C(=O)N2CCc3ccccc3C2)ccc1C,.,.,.,?,.,.,/,/,/,/,.,
O=C(O)c1ccc(Cl)c(NC(=O)C2CCCN2S(=O)(=O)c2cccc3nsnc23)c1 (centres undefined),.,.,.,.,.,.,/,/,/,/,/,RECQ1 conf=.;ADP FP counter=.
N#Cc1ccccc1OC[C@H](O)CNCCNC(=O)Nc1ccccc1,/,.,.[0.501 µM],.,?,.,/,/,/,/,/,
COc1ccc(C(=O)CC(=O)c2ccc(C(C)(C)C)cc2)cc1,/,.,31.6µM,31.6µM,8.91µM,.,?,.,7.94µM,?,?,RECQ1 conf=12.6µM;ADP FP counter=?
COc1ccc2cc(C(=O)C3CCCN(C(=O)/C=C/c4ccccn4)C3)ccc2c1 (centres undefined),.,.,.,.,.,.,/,/,/,/,/,
Cc1nnc(SCC(=O)NCC2COc3ccccc3O2)s1 (centres undefined),.,/,.,/,.,/,/,/,/,/,/,
